Consider 5 compounds from PubChem BioAssay (EPA / NIEHS).

Read-out in experiment [1]: Tissue Factor, F3 (gene 2152)
The experiment in a line: BSK_CASM3C_TissueFactor: BioMAP Diversity Plus: CASM3C Assay for Tissue Factor Biomarker Activity (AID 2283052).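 Further: cell surface tissue factor protein level read by ELISA.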 Particulars: primary human coronary artery smooth muscle cells; actives raise or lower the signal.

Read-out in experiment [2]: Interferon-gamma inducible Protein 10 (IP10), CXCL10 (gene 3627)
The experiment can be described thus: BSK_hDFCGF_IP10: BioMAP Diversity Plus: hDFCGF Assay for Interferon-gamma inducible Protein 10 (IP10) Biomarker Activity (AID 2283053). Particulars: primary human foreskin fibroblasts; actives raise or lower the signal. An outline of the steps: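 Primary foreskin fibroblasts, human; 24 h compound exposure; IP-10 by ELISA; bidirectional fit vs DMSO.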

Read-out in experiment [3]: Urokinase-type plasminogen activator receptor (uPAR), PLAUR (gene 5329)
The experiment in a line: BSK_CASM3C_uPAR: BioMAP Diversity Plus: CASM3C Assay for Urokinase-type plasminogen activator receptor (uPAR) Biomarker Activity (AID 2283054).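 Further: cell-surface uPAR protein level quantified by ELISA.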 Particulars: primary human coronary artery smooth muscle cells; actives raise or lower the signal.

Read-out in experiment [4]: Vascular cell adhesion molecule 1 (VCAM1), VCAM1 (gene 7412)
The experiment can be described thus: BSK_CASM3C_VCAM1: BioMAP Diversity Plus: CASM3C Assay for Vascular cell adhesion molecule 1 (VCAM1) Biomarker Activity (AID 2283055).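 Further: VCAM-1 protein level quantified by ELISA on the cells.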 Particulars: primary human coronary artery smooth muscle cells; actives raise or lower the signal.

Read-out in experiment [5]: Collagen III, COL3A1 (gene 1281)
The experiment in a line: BSK_hDFCGF_CollagenIII: BioMAP Diversity Plus: hDFCGF Assay for Collagen III Biomarker Activity (AID 2283056). Particulars: primary human foreskin fibroblasts; actives raise or lower the signal. An outline of the steps: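 hDFCGF primary human dermal fibroblasts; 24 h chemical exposure; collagen III by ELISA; bidirectional curve fit vs DMSO baseline (gain or loss of signal).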

Read-out in experiment [6]: Epidermal growth factor receptor (EGFR), EGFR (gene 1956)
The experiment can be described thus: BSK_hDFCGF_EGFR: BioMAP Diversity Plus: hDFCGF Assay for Epidermal growth factor receptor (EGFR) Biomarker Activity (AID 2283057). Particulars: primary human foreskin fibroblasts; actives raise or lower the signal. In a few lines:
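hDFCGF system, primary human foreskin fibroblasts; compound 24 h; EGFR measured by ELISA; DMSO = negative control/baseline; bidirectional fitting.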

Experiment [7] in a line: BSK_hDFCGF_Proliferation: Cell Proliferation Assessment in the BioMAP Diversity Plus: hDFCGF Assay (AID 2283059).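 Further: curves fitted for both rise and fall of signal versus DMSO baseline.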 Particulars: primary human foreskin fibroblasts. In a few lines:
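Total protein read at 560 nm after 0.1% SRB staining of TCA-fixed human skin fibroblasts, […]. Activity is fitted in both directions relative to DMSO as baseline.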

Read-out in experiment [8]: Macrophage colony-stimulating factor (MCSF), CSF1 (gene 1435)
The experiment can be described thus: BSK_hDFCGF_MCSF: BioMAP Diversity Plus: hDFCGF Assay for Macrophage colony-stimulating factor (MCSF) Biomarker Activity (AID 2283060). Particulars: primary human foreskin fibroblasts; actives raise or lower the signal. An outline of the steps:
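ELISA read-out of M-CSF in human dermal foreskin fibroblast cultures, 24 h after chemical dosing; gain or loss of signal fitted bidirectionally relative to DMSO baseline.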

The nature of experiment [9]: BSK_hDFCGF_SRB: Viability Assessment in the BioMAP Diversity Plus: hDFCGF Assay (AID 2283061).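 Further: cells exposed to compound for 24 h before the read.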 Particulars: primary human foreskin fibroblasts. In a few lines:
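Primary human foreskin fibroblasts; 24 h post-dose; fixed 10% TCA, stained 0.1% SRB, A560 read; total protein as overt cytotoxicity measure; curves fit bidirectionally vs DMSO control.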

Read-out in experiment [10]: TIMP metallopeptidase inhibitor 1 (TIMP1), TIMP1 (gene 7076)
The experiment in a line: BSK_hDFCGF_TIMP1: BioMAP Diversity Plus: hDFCGF Assay for TIMP metallopeptidase inhibitor 1 (TIMP1) Biomarker Activity (AID 2283062). Particulars: primary human foreskin fibroblasts; actives raise or lower the signal. An outline of the steps: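 ELISA readout of TIMP-1 from human dermal foreskin fibroblast cultures 24 h post-dosing. Curves were fitted in both directions against DMSO baseline, with SRB total-protein staining in parallel cultures as a cytotoxicity check.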

Read-out in experiment [11]: Monokine induced gamma interferon (MIG), CXCL9 (gene 4283)
The experiment in a line: BSK_hDFCGF_MIG: BioMAP Diversity Plus: hDFCGF Assay for Monokine induced gamma interferon (MIG) Biomarker Activity (AID 2283063). Particulars: primary human foreskin fibroblasts; actives raise or lower the signal. In a few lines: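 Fibroblasts (human foreskin, primary) dosed, 24 h, MIG by ELISA; fit bidirectional vs DMSO.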

Read-out in experiment [12]: Matrix Metallopeptidase 1 (MMP1), MMP1 (gene 4312)
The experiment can be described thus: BSK_hDFCGF_MMP1: BioMAP Diversity Plus: hDFCGF Assay for Matrix Metallopeptidase 1 (MMP1) Biomarker Activity (AID 2283064). Particulars: primary human foreskin fibroblasts; actives raise or lower the signal. An outline of the steps: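 hDFCGF primary fibroblasts (human foreskin); chemical added; 24 h; MMP1 by ELISA; bidirectional fit vs DMSO.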

Read-out in experiment [13]: Vascular cell adhesion molecule 1 (VCAM1), VCAM1 (gene 7412)
The experiment in a line: BSK_hDFCGF_VCAM1: BioMAP Diversity Plus: hDFCGF Assay for Vascular cell adhesion molecule 1 (VCAM1) Biomarker Activity (AID 2283065). Particulars: primary human foreskin fibroblasts; actives raise or lower the signal. An outline of the steps: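 ELISA read-out of VCAM-1 on human skin fibroblasts, 24 h post-dose; gain or loss of signal fitted bidirectionally against DMSO baseline.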

Read-out in experiment [14]: Plasminogen activator inhibitor-1 (PAI1), SERPINE1 (gene 5054)
The experiment in a line: BSK_hDFCGF_PAI1: BioMAP Diversity Plus: hDFCGF Assay for Plasminogen activator inhibitor-1 (PAI1) Biomarker Activity (AID 2283066). Particulars: primary human foreskin fibroblasts; actives raise or lower the signal. In a few lines: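 Primary dermal fibroblasts (human foreskin), hDFCGF system; compound 24 h; PAI-1 by ELISA; bidirectional fit vs DMSO control.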

Read-out in experiment [15]: Intercellular Adhesion Molecule 1 (ICAM1), ICAM1 (gene 3383)
The experiment can be described thus: BSK_KF3CT_ICAM1: BioMAP Diversity Plus: KF3CT Assay for Intercellular Adhesion Molecule 1 (ICAM1) Biomarker Activity (AID 2283067). Particulars: primary human keratinocytes with fibroblasts; actives raise or lower the signal. An outline of the steps:
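ELISA readout of ICAM-1; KF3CT human skin co-culture (keratinocytes + foreskin fibroblasts), 24 h post-dose; gain/loss fit vs DMSO baseline.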

Read-out in experiment [16]: Interferon-gamma inducible Protein 10 (IP10), CXCL10 (gene 3627)
The experiment in a line: BSK_KF3CT_IP10: BioMAP Diversity Plus: KF3CT Assay for Interferon-gamma inducible Protein 10 (IP10) Biomarker Activity (AID 2283068). Particulars: primary human keratinocytes with fibroblasts; actives raise or lower the signal. In a few lines: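 Human keratinocyte plus foreskin fibroblast primary co-culture exposed to test chemical for 24 h; IP-10 measured by ELISA. Concentration-response fitted bidirectionally against DMSO control as baseline.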

Experiment [17] in a line: BSK_KF3CT_SRB: Viability Assessment in the BioMAP Diversity Plus: KF3CT Assay (AID 2283069).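 Further: total protein by sulforhodamine B staining as a cytotoxicity measure; read 24 h after compound addition.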 Particulars: primary human keratinocytes with fibroblasts. An outline of the steps:
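Keratinocytes co-cultured with foreskin fibroblasts (human primary); chemical added, 24 h; fix 10% TCA, stain 0.1% SRB, A560. Bidirectional fit vs DMSO.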

Read-out in experiment [18]: Interleukin-1 alpha (IL1a), IL1A (gene 3552)
The experiment can be described thus: BSK_KF3CT_IL1a: BioMAP Diversity Plus: KF3CT Assay for Interleukin-1 alpha (IL1a) Biomarker Activity (AID 2283070). Particulars: primary human keratinocytes with fibroblasts; actives raise or lower the signal. In a few lines: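 Chemicals were dosed onto co-cultured human keratinocytes and foreskin fibroblasts, IL-1a was quantified by ELISA at 24 h, and activity was fitted in both directions relative to DMSO controls.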

Read-out in experiment [19]: TIMP metallopeptidase inhibitor 2 (TIMP2), TIMP2 (gene 7077)
The experiment in a line: BSK_KF3CT_TIMP2: BioMAP Diversity Plus: KF3CT Assay for TIMP metallopeptidase inhibitor 2 (TIMP2) Biomarker Activity (AID 2283071). Particulars: primary human keratinocytes with fibroblasts; actives raise or lower the signal. In a few lines:
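Cells: human keratinocytes co-cultured with foreskin fibroblasts. Treat with chemical, 24 h. Measure TIMP-2 by ELISA; fit curves bidirectionally vs DMSO baseline.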

SMILES strings stand for the structures. Active and inactive are the calls of the source. How the source made its calls: active means hit-call score of the fitted dose curve at least 0.9, where 1 is the maximum; inactive means score below 0.9.

Consider `O=C(Nc1ccccc1-c1ccc(Cl)cc1)c1cccnc1Cl`, for which the outcome in experiment [1], in experiment [2], in [3], in [4], in [5] and in experiment [6] was inactive. The result in experiment [7], in [8], in experiment [9], in experiment [10], in experiment [11] and in experiment [12] was inactive. Also, the result in experiment [13], in experiment [14], in experiment [15], in [17], in experiment [18] and in [19] was inactive. Besides, in [16], the AC50 was 0.128 µM (active).

Take `CO/N=C(/C1=NOCCO1)c1ccccc1Oc1ncnc(Oc2ccccc2Cl)c1F`: the outcome in [1], in [2], in experiment [3], in [4], in [5] and in experiment [6] was inactive. Moreover, the outcome in [8], in [9], in experiment [11], in [12], in experiment [13] and in experiment [14] was inactive. The result in [15], in experiment [17] and in experiment [19] was inactive. Moreover, the AC50 was 26.7 µM (active) in [7], 8.26 µM (active) in experiment [10], 7.33 µM (active) in [16] and 20 µM (active) in experiment [18].

Consider `CN/C(=N\[N+](=O)[O-])NCc1cnc(Cl)s1`, for which the outcome in experiment [1], in experiment [2], in experiment [3], in [4], in [5] and in experiment [6] was inactive. For the same compound, the result in experiment [7], in experiment [8], in experiment [9], in experiment [10], in [11] and in experiment [12] was inactive. Further, the result in [13], in experiment [14], in experiment [15], in experiment [16], in experiment [17] and in [18] was inactive. Also, in experiment [19], the outcome was inactive.

As for `CCCC(=NOCC)C1=C(O)CC(CC(C)SCC)CC1=O` (stereo not given), the outcome in experiment [1], in experiment [2], in [3], in [4], in experiment [5] and in experiment [6] was inactive. For the same compound, the result in [7], in experiment [8], in experiment [9], in experiment [10], in [11] and in experiment [12] was inactive. The result in [13], in [14], in experiment [15], in experiment [16], in experiment [17] and in experiment [18] was inactive. Further, in experiment [19], the outcome was inactive.

For `CCOc1nc(F)cc2nc(S(=O)(=O)Nc3c(Cl)cccc3Cl)nn12`, the outcome in experiment [1], in [2], in experiment [3], in experiment [4], in [5] and in experiment [6] was inactive. Besides, the result in experiment [7], in [8], in experiment [9], in [10], in [11] and in experiment [12] was inactive. Besides, the outcome in [13], in [14], in experiment [15], in experiment [17], in experiment [18] and in experiment [19] was inactive. Further, the AC50 in [16] is 34 µM (active).

Usually AC50 stands for the midpoint of the concentration-response curve, whichever way the signal moves.
